Several values for one entry are separate records, joined by “and”; a condition that tells them apart may be missing. Identical values can stand only once. The whole screen tested about 230,000 compounds, of which about 1,500 (0.65%) were called active. The sample holds actives, similar compounds and a random draw of the others, so the mix is not that of the screen.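 How the source made its calls: active means pattern-corrected inhibition of lipid staining of at least 50% with the nuclear-stain viability signal not falling by more than 50%; inactive means the rest, inconclusive results apart.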 A structure can be active in one record and inactive in another.

This experiment in a line: TAG lipid buildup reduction in H9c2 cells – cell-based, uHTS, fluorescence, primary screen (AID 651582).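 On inhibition: 0% = DMSO wells and 100% = triacsin C control wells.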 The note with it: Nile Red lipid (TAG) fluorescence, at 12.5 µM, cells loaded with 200 µM oleic acid; DAPI nuclei signal change (viability), lower = more cytotoxic: measured here: DAPI nuclei count viability; inhibition: stronger effect = higher value.
One may read the inhibition as the drop in the measured response relative to a control, in per cent. Regarding `CC1(C)CC(=O)C=C(c2ccccc2CO)C1=O`, the DAPI nuclei signal change (viability), lower = more cytotoxic is -1.17% and the inhibition is -16.1% (inactive).

On to `COc1cc(NC(=O)c2cncc(-c3ccc(C#N)cc3)c2)cc(C(=O)Nc2cccc(C(F)(F)F)c2)c1`, for which the DAPI nuclei signal change (viability), lower = more cytotoxic is 0.0489% and -1.97%; the inhibition was -19.1% (inactive) and 61.3% (active).

Regarding `COc1ccc(S(=O)(=O)N2CCc3ccccc32)cc1C(=O)Nc1cc(S(C)(=O)=O)ccc1Cl`, the DAPI nuclei signal change (viability), lower = more cytotoxic was -36.5% and the inhibition is 61.6% (active).

For the compound `COc1cc(OC)cc(C(=O)NNC(=O)CCOc2ccccc2OC)c1`, the DAPI nuclei signal change (viability), lower = more cytotoxic is -6.59% and the inhibition is 7.42% (inactive).

As for `Cc1ccc(/C=N/NC(=S)Nc2cccc(S(=O)(=O)N(C)C)c2)o1`, the DAPI nuclei signal change (viability), lower = more cytotoxic is -39% and the inhibition was 65.8% (active).

With `Cc1cccc(-c2cnc(C(O)c3ccc4ccccc4c3)[nH]2)c1` (centres undefined), the DAPI nuclei signal change (viability), lower = more cytotoxic is 0.713% and the inhibition was -12.6% (inactive).

As for `Brc1ccc(CN2CC[C@H]3C=CCc4cccc(c43)C2)cc1`, the DAPI nuclei signal change (viability), lower = more cytotoxic was 12.5% and the inhibition was -54.7% (inactive).

For `COc1ccc(C(O)c2nc(-c3ccc(OC)nc3)cs2)cc1` (centres undefined), the DAPI nuclei signal change (viability), lower = more cytotoxic was 4.55% and the inhibition is -44.6% (inactive).

Consider `COc1ccc(NC(=O)C(=O)NCC(=O)Nc2cccc(C(F)(F)F)c2)cc1`, for which the DAPI nuclei signal change (viability), lower = more cytotoxic came to -2.54% and the inhibition was 4.19% (inactive).

Take `Cc1nn(C)cc1/C=N/NC(=O)c1sc2ccccc2c1Cl`: the DAPI nuclei signal change (viability), lower = more cytotoxic worked out at 6.2% and the inhibition was -14.7% (inactive).

Take `CCc1nc2ccc(C(=O)Nc3cccc(OC)c3)cn2c1N(CCC(C)C)CCN(C)C`: the DAPI nuclei signal change (viability), lower = more cytotoxic was 0.0295% and the inhibition was 33.9% (inactive).

Consider `Cn1nccc1NC(=O)Nc1ccc(OC(F)(F)F)cc1`, for which the DAPI nuclei signal change (viability), lower = more cytotoxic was 0.761% and the inhibition was -19.5% (inactive).

`CC1O[C@@H](OC2C(O)C(C)O[C@H](OC(=O)[C@]34CCC(C)(C)C[C@H]3C3=CCC5[C@@]6(C)CC(O)C(O[C@@H]7OC(CO)C(O)[C@@H](O)[C@@H]7O)[C@@](C)(C(=O)O)C6CC[C@@]5(C)[C@]3(CO)CC4)C2O[C@H]2OC(C)[C@@H](O[C@@H]3OCC(O[C@@H]4OC(CO)C(O)[C@H](O)C4O)[C@@H](O)[C@@H]3O)[C@H](O)C2O)C(O)C(O)C1O` (some centres undefined): the DAPI nuclei signal change (viability), lower = more cytotoxic is -3.05% and the inhibition was 18.4% (inactive).

In the case of `O=C(CN1C(=O)NC2(CCCCCC2)C1=O)NCc1ccc(F)cc1`, the DAPI nuclei signal change (viability), lower = more cytotoxic is 0.843% and the inhibition is -2.12% (inactive).

In the case of `COc1ccc(NC(=O)C2Cc3c(-c4ccc5c(c4)OCO5)ccnc3O2)cn1` (centres undefined), the DAPI nuclei signal change (viability), lower = more cytotoxic came out at -129% and the inhibition was 146% (inactive).

As to `COC(=O)C1C(=O)c2c([nH]c(C(=O)OCCSC)c2C)CC1C` (centres undefined), the DAPI nuclei signal change (viability), lower = more cytotoxic is -3.66% and the inhibition is 1.54% (inactive).

`CCc1ccc(-n2c(=S)sc3c(=O)n(-c4ccccc4OC)c(=S)[nH]c32)cc1`: the DAPI nuclei signal change (viability), lower = more cytotoxic was determined as 8.9% and the inhibition is -2.37% (inactive).

These data come from PubChem BioAssay AID651582 (Sanford-Burnham Center for Chemical Genomics, 2012).
